The source of these data is PubChem BioAssay (NCATS).

Records with an inconclusive call do not appear. Calls of active or inactive are those of the source. Calls follow the shape of the dose curve; as a rule, active = well fitted inhibition curve with a large enough effect; inconclusive = small, poorly fitted or top-dose-only effect; inactive = flat fitted curve, though single readings scatter.
% is scaled to controls: 0 for no effect and ±100 for the full control effect.

Calcium and integrin-binding protein 1 (Homo sapiens), sequence (Q99828 whole entry, looked up): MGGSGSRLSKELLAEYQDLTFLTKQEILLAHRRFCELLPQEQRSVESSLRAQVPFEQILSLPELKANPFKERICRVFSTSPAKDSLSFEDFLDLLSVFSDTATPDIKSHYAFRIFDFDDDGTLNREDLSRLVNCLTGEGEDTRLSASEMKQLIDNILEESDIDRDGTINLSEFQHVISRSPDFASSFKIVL

This experiment has as its target Calcium and integrin-binding protein 1 (Homo sapiens) (UniProt Q99828). The experiment in a line: Primary qHTS for Identification of Calcium Integrin Binding Protein 1 (CIB1) Competitor (AID 1508620).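 Also: GST tagged CIB1 binding a fluorescein labelled alphaIIb integrin peptide tracer; top concentration of the series differs between compounds.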 Conditions: CIB1-GST / FITC-alphaIIb peptide fluorescence polarization; series mostly up to 114 µM; activity change, negative = inhibition: at the top concentration. In outline:
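Fluorescence polarization competition: CIB1-GST (1 uM final) preincubated with compound 15 min at room temperature, then FITC-labeled alphaIIb peptide (100 nM final) added for another 15 min. Polarization read at Ex 480/Em 540.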
On the technique in general: qHTS replaces the single test concentration by a dilution series.
As to `O=S(=O)(c1ccc2c(c1)OCCO2)N1CCCN(S(=O)(=O)c2c(F)cccc2F)CC1`, the “activity change, negative = inhibition” value was 6.16% (inactive).

`O=C(Nc1nnc(-c2ccncc2)s1)Nc1cc(C(F)(F)F)ccc1F`: the “activity change, negative = inhibition” value is 4.19% (inactive).

In the case of `CC(C)(C)OC(=O)Cc1nnc(CNC(=O)c2ccccc2)s1`, the “activity change, negative = inhibition” value is -3.48% (inactive).

On to `O=C1Nc2ccccc2C1Cc1cc(Cl)c(O)c(Cl)c1` (stereo not given), for which the “activity change, negative = inhibition” value is 0.0598% (inactive).

As for `O=C(c1ccco1)N1CCN(c2nc(-c3ccc(Br)cc3)cs2)CC1`, the “activity change, negative = inhibition” value was -0.0658% (inactive).

For `Cc1ccc(OCCn2c(CCNC(=O)c3cccc(C(F)(F)F)c3)nc3ccccc32)cc1`, the Potency result is “inactive”.

With `c1cc2c(cc1CNc1ccc(N3CCOCC3)cc1)OCO2`, the “activity change, negative = inhibition” value is -1.28% (inactive).

Regarding `Cc1ccc(N2CCN(C(=S)Nc3cc(C)ccn3)CC2)cc1`, the “activity change, negative = inhibition” value was -9.46% (inactive).

As to `Cc1cc2c(s1)c1cnn(Cc3cc(F)c(Cl)cc3Cl)c(=O)c1n2C`, the “activity change, negative = inhibition” value is -2.19% (inactive).

Regarding `O=C1CCCC2=C1C(c1cccnc1Cl)N=C(Nc1nc3ccccc3o1)N2` (stereo not given), the “activity change, negative = inhibition” value is -12.3% (inactive).

For `O=[S+]([O-])(c1cc2ccccc2o1)N1CCN([S+](=O)([O-])c2c(F)cccc2F)CC1`, the “activity change, negative = inhibition” value was 0.977% (inactive).

Regarding `Cc1c(P(=O)(c2ccccc2)c2ccccc2)c2ccccc2n1C`, the “activity change, negative = inhibition” value was -13.2% (inactive).

Consider `COc1cc(-c2ccc3ncnc(NCC4CCCO4)c3c2)cc(OC)c1OC` (stereo not given), for which the “activity change, negative = inhibition” value was 0.423% (inactive).

On to `N#Cc1nc(Nc2cccc(Cl)c2)c2ncn(C3CCCC3)c2n1`, for which the “activity change, negative = inhibition” value was 7.83% (inactive).

For `O=C(Nc1ccc2ccccc2c1)Nc1nnc(Br)s1`, the “activity change, negative = inhibition” value was 8.09% (inactive).

Turning to `COCCNc1ccc(NC(=O)c2cccs2)cn1`, the “activity change, negative = inhibition” value is -5.2% (inactive).

As for `O=S(=O)(Nc1ccccc1)c1ccc(O)c2ncccc12`, the “activity change, negative = inhibition” value was -4.49% (inactive).

With `N#Cc1ccc(-c2ccc(CNc3ccc(N4CCC(C(F)(F)F)CC4)cc3)o2)cc1`, the “activity change, negative = inhibition” value is -4.07% (inactive).

On to `Cc1cc2c(s1)c1cnn(Cc3c(F)cc(F)cc3F)c(=O)c1n2C`, for which the “activity change, negative = inhibition” value is 2.74% (inactive).

As for `N#Cc1c(-c2ccc(Cl)c([N+](=O)[O-])c2)no[n+]1[O-]`, the “activity change, negative = inhibition” value was -12.3% (inactive).

Turning to `Cc1cccc(C)c1-n1c(SCC(=O)Nc2ccc(F)cc2)nnc1-c1cccc([S+](=O)([O-])N2CCCC2)c1`, the “activity change, negative = inhibition” value is -0.159% (inactive).

As to `Cc1cc(C)n2ncc(C(=O)Nc3ccc(C(F)(F)F)cc3)c2n1`, the “activity change, negative = inhibition” value is 1.99% (inactive).

As for `N#Cc1nonc1-c1ccccc1`, the “activity change, negative = inhibition” value is 1.62% (inactive).

As to `NC(=O)c1c(NC(=O)c2ccncn2)sc2c1CCCC2`, the Potency entry was “inactive”.

Take `Cc1ccc(OCCn2c(CCNC(=O)c3ccccc3N)nc3ccccc32)cc1`: the “activity change, negative = inhibition” value is -10.5% (inactive).

In the case of `Cc1ccc(NC(=O)CN2C(=O)N/C(=C\c3cccn3-c3ccc(C(=O)O)cc3)C2=O)cc1`, the Potency entry is “inactive”.

Consider `Cc1cc(C)n2ncc(C(=O)NC3CCCCC3)c2n1`, for which the “activity change, negative = inhibition” value is 1.89% (inactive).

Turning to `N/C(=N\c1nnc(-c2ccncc2)s1)Nc1ccc(F)c(C(F)(F)F)c1`, the “activity change, negative = inhibition” value is 5.88% (inactive).

Turning to `NC(=O)c1ccc(-c2noc(-c3ccccc3F)n2)cc1`, the “activity change, negative = inhibition” value was 1.67% (inactive).

Take `Cc1cnc(-c2ccccc2C(C)C)nc1NCc1ccc(-c2cccc(S(N)(=O)=O)c2)cc1`: the “activity change, negative = inhibition” value was 6.54% (inactive).

In the case of `O=C1Cc2cc(S(=O)(=O)N3CCN(c4cccc(C(F)(F)F)c4)CC3)ccc2N1`, the “activity change, negative = inhibition” value was -1.19% [at 228 µM] (inactive).

Take `COc1ccccc1CNc1ccc(S(=O)(=O)Nc2nccs2)cc1`: the “activity change, negative = inhibition” value was 10.1% (inactive).

Take `O=S(=O)(c1ccc2c(c1)OCCO2)N1C[C@@H]2C[C@H]1CN2S(=O)(=O)c1c(F)cccc1F`: the “activity change, negative = inhibition” value is -0.1% (inactive).

`N#Cc1c(-c2cccc(Br)c2)no[n+]1[O-]`: the “activity change, negative = inhibition” value was 4.21% (inactive).

For `Fc1cnc(-c2ccccc2C(F)F)nc1NCC1CCN(c2cnccn2)C1` (stereo not given), the “activity change, negative = inhibition” value is -2.93% (inactive).

In the case of `CC(=O)Nc1sc2c(c1-c1ccccc1F)CCNC2`, the “activity change, negative = inhibition” value is 1.4% (inactive).

`O=C1c2ccccc2C(=O)N1C1CCCCC1`: the “activity change, negative = inhibition” value was -0.478% (inactive).

Take `O=C1CC(c2ccccc2)CC2=C1C1(CCCC1)N=C(Nc1nc3ccccc3o1)N2` (stereo not given): the “activity change, negative = inhibition” value is 0.731% (inactive).

As for `COc1ccc(C2c3c(n(CCCc4ccccc4)cnc3=N)Oc3ccc4ccccc4c32)cc1OC` (stereo not given), the “activity change, negative = inhibition” value is 1.98% (inactive).

Turning to `CC(C)(C)OC(=O)N1CCN(c2ccc(NCc3ccc(-c4cc(C(F)(F)F)cc(C(F)(F)F)c4)o3)cc2)CC1`, the “activity change, negative = inhibition” value is 4.47% (inactive).
